Measured values as given in ChEMBL document CHEMBL3988442, “University of Dundee, Small-Polar-MMV Screening Library” (2021).
The campaign covered roughly 48,000 compounds. About 13,000 (27%) showed an effect of 50% or more. This is one part of the list.

Test system: Wolbachia pipientis
Assay: Anti-Wolbachia Cell-Based Screen
Format: functional
Parameters: scale not given: in the data most compounds retested in dose-response had high values
Conditions: 5 µM

| Structure (SMILES) | Percent Effect [%] |
| --- | --- |
| O=S(=O)(NCC1(O)CCOc2ccccc21)c1ccccc1Br (stereo unspecified) | 15.3 |
| O=C(C1CCCN1c1ncnc2ccsc12)N1CCSCC1 (stereo unspecified) | -9.281 |
| c1coc(-c2noc(CN3CCCC(Cn4cncn4)C3)n2)c1 (stereo unspecified) | -0.1927 |
| CCc1n[nH]c(SCC(=O)N2CCc3[nH]nc(C4CCC4)c3C2)n1 | -5.998 |
| O=C(NCc1cccnc1)C1CN(c2cnc3ccccc3n2)CCN1 (stereo unspecified) | -3.228 |
| NC(=O)CN1CCC(c2cc(C(F)(F)F)n3ccnc3n2)CC1 | 134.1 |
| COC(=O)C(NC(=O)CC(C)C)c1cc(F)ccc1F (stereo unspecified) | 110.3 |
| CC(=O)N[C@@H]1Cc2ccccc2[C@H]1Nc1cc(C2CC2)ncn1 | -3.919 |
| CCc1nnsc1C(=O)NCCC1CN(C(C)C)CCO1 (stereo unspecified) | 2.098 |
| CN(CCn1cccn1)S(=O)(=O)c1cccc(F)c1C#N | -19.52 |
| CC[C@@H]1N(Cc2nccs2)CCC[C@]12CCC(=O)N2C.O=C(O)C(F)(F)F | 109.2 |
| CN(C)c1ncc(CN2CCC(c3nnsc3S(C)(=O)=O)CC2)cn1 | -8.857 |
| Cc1cnc(N2CC[C@@H]3CN(CCC(C)C)S(=O)(=O)[C@@H]3CC2)nc1 | 7.109 |
| O=C(NC1CC1)N1CCn2c(Cn3cccn3)cnc2C1.O=C(O)C(F)(F)F | 5.205 |
| CCN(Cc1cc(F)c(OC)c(Cl)c1)Cc1noc(CC(C)C)n1 | -0.0931 |
| COc1cc(O)ccc1CN1CCN(C2CCc3ccccc3C2)CC1 (stereo unspecified) | 95.73 |
| COCCN1C(=O)CCC12CCCN(Cc1nccs1)CC2.O=C(O)C(F)(F)F (stereo unspecified) | 12.79 |
| O=C1CC[C@H]2CN(c3ncccc3F)CC[C@H]2N1CCc1ccccc1 | 4.939 |

| Structure (SMILES) | Percent Effect [%] |
| --- | --- |
| CCCc1nc(C(=O)N2CCCn3nc(CCC(=O)O)cc3C2)cs1 | -10.82 |
| OCC1CCCN1c1cc(NCc2ccc(Cl)s2)ncn1 (stereo unspecified) | 16.81 |
| CC(C)C(C)NC(=O)Nc1ccc(CC(N)=O)cc1 (stereo unspecified) | 98.71 |
| CC(C)c1nc(CCN(C)C(=O)C2COc3ccccc3C2)no1 (stereo unspecified) | -22.02 |
| CC(C1CC1)N(C)C(=O)CCn1cccn1 (stereo unspecified) | -12.77 |
| O=C(O)c1ccc(CN2CCCC(Cc3ccn[nH]3)C2)cc1 (stereo unspecified) | 99.33 |
| CCN(CC(=O)NCc1nc(C2CC2)no1)Cc1ccc(Cl)cc1 | 3.966 |
| CC(=O)Nc1nc(C(=O)NCCOc2ccccc2)cs1 | -21.48 |
| CCC(=O)N1CCN(C)C(=O)C(Cc2ccccc2-c2cccs2)C1 (stereo unspecified) | 157.1 |
| CN(C)c1nccc(CNS(=O)(=O)c2cc(Cl)cc(Cl)c2)n1 | -1.753 |
| CC(C)(O)C1CCN(C(=O)Nc2nc(-c3ccccc3)ns2)CC1 | 6.519 |
| Fc1cccc(N2CCc3ncnc(N4CCOCC4)c3CC2)c1 | 24.23 |
| CN1CCC(c2cncc(C(=O)NCc3ccc(F)cc3)n2)CC1 | 172.3 |
| CC1=Nc2c(c(=O)[nH]n2C2CCCCC2)C(c2ccc(C(=O)O)cc2)S1 (stereo unspecified) | 110.1 |
| O=S1(=O)CCC(N2CCN(c3cc(C(F)(F)F)ccn3)CC2)C1 (stereo unspecified) | 0.5225 |
| COC(=O)C1CCN(C(=O)c2cc(Br)ccc2-n2cnnn2)CC1 | 122.5 |
| CCc1ncncc1C(=O)N1CCN(Cc2ccco2)CC1 | 2.127 |
| O=C(NC1CC2(CCN(CCO)CC2)c2ccccc21)c1ccno1.O=C(O)C(F)(F)F (stereo unspecified) | -3.484 |
